The whole screen tested about 310,000 compounds, of which about 14,000 (4.5%) showed an effect of 50% or more. The effect is printed as a negative number. For the sample, strong results were picked, then their nearest neighbours and some compounds at random.
biological target: human ether-à-go-go-related gene (hERG) potassium channel (human, UniProt Q12809); test: primary screen, population patch clamp on CHO cells stably expressing hERG; higher = less effect of the substance
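Also: peak tail current of the secondary pulse compared with the same well before compound.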

human ether-à-go-go-related gene (hERG) potassium channel, sequence (Q12809 whole entry, looked up): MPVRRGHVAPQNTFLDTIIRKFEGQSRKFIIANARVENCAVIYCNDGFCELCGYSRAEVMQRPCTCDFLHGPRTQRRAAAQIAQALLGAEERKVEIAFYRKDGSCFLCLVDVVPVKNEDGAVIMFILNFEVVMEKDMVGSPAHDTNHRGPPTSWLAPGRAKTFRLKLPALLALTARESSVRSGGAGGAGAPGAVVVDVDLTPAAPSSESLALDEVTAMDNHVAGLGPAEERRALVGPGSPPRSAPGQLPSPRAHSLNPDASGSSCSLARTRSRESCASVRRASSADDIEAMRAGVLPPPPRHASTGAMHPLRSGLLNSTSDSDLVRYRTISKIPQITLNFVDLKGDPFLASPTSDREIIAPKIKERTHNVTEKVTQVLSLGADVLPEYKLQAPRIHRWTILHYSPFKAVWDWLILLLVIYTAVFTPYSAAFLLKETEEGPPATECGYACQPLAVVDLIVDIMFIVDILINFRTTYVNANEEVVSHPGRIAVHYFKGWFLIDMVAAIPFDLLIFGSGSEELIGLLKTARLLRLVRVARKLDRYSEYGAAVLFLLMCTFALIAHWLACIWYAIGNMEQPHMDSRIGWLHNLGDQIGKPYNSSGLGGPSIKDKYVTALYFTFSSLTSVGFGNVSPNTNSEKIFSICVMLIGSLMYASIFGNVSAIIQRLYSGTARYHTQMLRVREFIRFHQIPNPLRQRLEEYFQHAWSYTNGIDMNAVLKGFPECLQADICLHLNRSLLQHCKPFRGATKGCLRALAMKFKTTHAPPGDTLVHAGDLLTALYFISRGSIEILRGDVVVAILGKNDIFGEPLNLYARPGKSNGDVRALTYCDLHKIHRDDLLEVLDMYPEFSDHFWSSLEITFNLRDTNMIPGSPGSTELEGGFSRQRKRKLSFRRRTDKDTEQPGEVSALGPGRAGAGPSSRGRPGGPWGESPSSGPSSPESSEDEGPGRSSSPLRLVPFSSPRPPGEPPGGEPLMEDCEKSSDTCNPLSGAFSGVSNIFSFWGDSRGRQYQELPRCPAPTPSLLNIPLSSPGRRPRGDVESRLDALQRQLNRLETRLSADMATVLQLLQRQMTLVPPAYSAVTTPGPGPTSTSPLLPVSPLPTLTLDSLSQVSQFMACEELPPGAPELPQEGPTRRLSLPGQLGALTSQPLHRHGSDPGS

Which “hERG current change (%, negative = inhibition) at 10uM” value does the source give for `COc1ccc(O[C@H]2C=C[C@@H](c3ccccc3)O[C@@H]2CO/N=C/C[C@@H]2C=C[C@H](OC(C)=O)[C@@H](COC(C)=O)O2)cc1` here?
The value was -9.17%.

Which “hERG current change (%, negative = inhibition) at 10uM” value does the source give for `O=C(COc1ccc(Cl)cc1)Nc1cc2c3c(c1)CC(=O)N3CCC2` here?
Its value is -57.1%.

`Cc1sc(-c2c(C#N)c(N)nc3c2CCCCCC3)cc1[N+](=O)[O-]` was tested. Which “hERG current change (%, negative = inhibition) at 10uM” value did it give?
The value was -4.1%.

With `N#Cc1ccccc1Sc1ccccc1C(=O)Nc1ccccc1` as the compound, how does the “hERG current change (%, negative = inhibition) at 10uM” value read?
Its value is 0.339%.

`Cl.O=C(CCN1CCOCC1)c1ccc(Br)cc1` was tested. Which “hERG current change (%, negative = inhibition) at 10uM” value did it give?
Its value is 25.2%.

With `Cn1c(=O)c2c(nc(CN3CCN(Cc4ccccc4)CC3)n2CCN2CCOCC2)n(C)c1=O` as the compound, how does the “hERG current change (%, negative = inhibition) at 10uM” value read?
The value was -17.6%.

Which “hERG current change (%, negative = inhibition) at 10uM” value does the source give for `CCCC(=O)NC(C)C(c1cccs1)N1CCN(c2ccccc2)CC1` (stereo not drawn) here?
The value was -7.64%.

How did the “hERG current change (%, negative = inhibition) at 10uM” value turn out when `CN(CCCC(=O)NCCc1ccccc1)S(=O)(=O)c1ccc([N+](=O)[O-])cc1` was run?
The value was -37.6%.

For `O=C(O)CC/C(=N\Nc1ccc([N+](=O)[O-])cc1S(=O)(=O)N1CCOCC1)c1cccs1`, which “hERG current change (%, negative = inhibition) at 10uM” value is on record?
The value was -9.21%.

How did the “hERG current change (%, negative = inhibition) at 10uM” value turn out when `COc1cc2c(cc1OC)CN(Cc1cc(=O)oc3cc(C)c(Cl)cc13)CC2` was run?
The value was -14.3%.

Which “hERG current change (%, negative = inhibition) at 10uM” value does the source give for `O=C(CN1CCOCC1)Nc1ccc(Cl)cn1` here?
The value was 20.6%.

Which “hERG current change (%, negative = inhibition) at 10uM” value does the source give for `CCOC(=O)c1ccc(NC(=O)NCc2ccccc2)cc1` here?
The value was -9.51%.

With `COc1ccc(CN2CCN(C(=O)Cn3nc(C(=O)O)c4ccccc4c3=O)CC2)cc1F` as the compound, how does the “hERG current change (%, negative = inhibition) at 10uM” value read?
The value was -37.4%.

How did the “hERG current change (%, negative = inhibition) at 10uM” value turn out when `CCOC(=O)C1CCN(C(=O)CCc2ccccc2)CC1` was run?
The value was 2.13%.

How did the “hERG current change (%, negative = inhibition) at 10uM” value turn out when `Fc1ccc(COc2ccccc2-c2ccnc3ncnn23)cc1` was run?
Its value is -6.51%.

How did the “hERG current change (%, negative = inhibition) at 10uM” value turn out when `CC(=O)c1cccc(OCC(=O)Nc2cccc(C(=O)Nc3c(C)n(C)n(-c4ccccc4)c3=O)c2)c1` was run?
The value was -7.78%.

How did the “hERG current change (%, negative = inhibition) at 10uM” value turn out when `CC1CC(C)(C)CC(=O)C1C(=O)c1ccccc1` (stereo not drawn) was run?
Its value is 16.4%.

For `Cc1cccc(OCC(=O)N2CCN(C(=O)COc3ccc(Cl)cc3)CC2)c1`, which “hERG current change (%, negative = inhibition) at 10uM” value is on record?
The value was -72.2%.

How did the “hERG current change (%, negative = inhibition) at 10uM” value turn out when `Cc1ccc2c(c1)cc(CN(Cc1ccco1)C(=O)N1CCOCC1)c1nnnn12` was run?
The value was -14.7%.

How did the “hERG current change (%, negative = inhibition) at 10uM” value turn out when `COc1cccc(CC2(CO)CCCN(S(=O)(=O)N(C)C)C2)c1` (stereo not drawn) was run?
Its value is 42.4%.

With `Cc1ccc(-n2nc3c(c2NC(=O)c2ccc(OC(C)C)cc2)CS(=O)C3)cc1` (stereo not drawn) as the compound, how does the “hERG current change (%, negative = inhibition) at 10uM” value read?
Its value is -12.8%.

How did the “hERG current change (%, negative = inhibition) at 10uM” value turn out when `CN1CCC(N(C)S(=O)(=O)c2ccc(NC(=O)COc3ccc(F)cc3)cc2)CC1` was run?
The value was 0.996%.

Which “hERG current change (%, negative = inhibition) at 10uM” value does the source give for `CCOC(=O)c1ccc(NC(=O)c2cc3c(s2)CCC3)cc1` here?
The value was 6.15%.

`CCOC(=O)c1c(NC(=S)Nc2ccc(OCC)cc2)sc2c1CCN(C)C2` was tested. Which “hERG current change (%, negative = inhibition) at 10uM” value did it give?
The value was -70.4%.

For `COc1cc(CNCCN2CCOCC2)ccc1OCC(=O)NC(C)(C)C.Cl`, which “hERG current change (%, negative = inhibition) at 10uM” value is on record?
Its value is 6.17%.

Which “hERG current change (%, negative = inhibition) at 10uM” value does the source give for `CCOc1ccc(OCCC(=O)OCC(=O)c2c(N)n(C)c(=O)n(C)c2=O)cc1` here?
Its value is -23%.

How did the “hERG current change (%, negative = inhibition) at 10uM” value turn out when `CCCCN1C[C@H](C)[C@@H](CC(=O)NCc2ccccc2)C1=O` was run?
The value was -10.5%.

How did the “hERG current change (%, negative = inhibition) at 10uM” value turn out when `COc1ccc2[nH]cc(C(=O)CN(C)CCc3ccc(OC)c(OC)c3)c2c1` was run?
The value was -70.3%.

`Cc1ccc(C(=O)Nc2cc(C)c(OCC(=O)N3CCOCC3)c(C)c2)cc1` was tested. Which “hERG current change (%, negative = inhibition) at 10uM” value did it give?
The value was -11.3%.

`Cc1cc(C)n(-c2nc(SCCN(C)C)c3c4c(sc3n2)COC(C)(C)C4)n1` was tested. Which “hERG current change (%, negative = inhibition) at 10uM” value did it give?
Its value is -59.1%.

For `O=C(COC(=O)c1cc([N+](=O)[O-])ccc1N1CCOCC1)c1ccccc1Cl`, which “hERG current change (%, negative = inhibition) at 10uM” value is on record?
Its value is -2.75%.

With `FC(F)(F)c1ccc2c(c1)nnn2C1CCN(Cc2nnnn2Cc2ccccc2)CC1` as the compound, how does the “hERG current change (%, negative = inhibition) at 10uM” value read?
The value was -50.9%.

Which “hERG current change (%, negative = inhibition) at 10uM” value does the source give for `Cn1nnnc1SCc1cc(=O)[nH]c2ccccc12` here?
The value was 2.31%.

For `COc1ccc(N2C(=S)N(C(=O)c3ccccc3)C(=Nc3ccccc3)C2=Nc2ccccc2)cc1`, which “hERG current change (%, negative = inhibition) at 10uM” value is on record?
The value was -3.16%.

With `CC1CN(C(=O)CCC(=O)NC2CCCCC2)c2ccccc2S1` (stereo not drawn) as the compound, how does the “hERG current change (%, negative = inhibition) at 10uM” value read?
The value was -19.5%.

How did the “hERG current change (%, negative = inhibition) at 10uM” value turn out when `Cc1ccc(C(=O)NCCc2nnc3ccc(SCC(=O)Nc4ccccc4F)nn23)cc1` was run?
Its value is -12.7%.

How did the “hERG current change (%, negative = inhibition) at 10uM” value turn out when `CCOc1ccc(OCCC(=O)OCC(=O)NCc2ccc(Cl)cc2)cc1` was run?
The value was 8.85%.

How did the “hERG current change (%, negative = inhibition) at 10uM” value turn out when `CCOC(=O)C1=NN(c2ccc(Cl)cc2)C(c2ccccc2)CC1=O` (stereo not drawn) was run?
The value was -5.12%.

With `CSc1ccc(CN(C)Cc2nc3cc(C(F)(F)F)ccc3c(=O)[nH]2)cc1` as the compound, how does the “hERG current change (%, negative = inhibition) at 10uM” value read?
The value was 12.9%.

Which “hERG current change (%, negative = inhibition) at 10uM” value does the source give for `Fc1ccc(-[n+]2nc(Nc3ccccc3)sc2-c2ccc(OCc3ccccc3)cc2)cc1.[Cl-]` here?
Its value is -20.5%.

`O=C(N/C(=C\c1ccco1)C(=O)N1CCOCC1)c1ccc([N+](=O)[O-])cc1` was tested. Which “hERG current change (%, negative = inhibition) at 10uM” value did it give?
The value was -70.8%.

How did the “hERG current change (%, negative = inhibition) at 10uM” value turn out when `O=C(NCc1ccccn1)C1CCCN(Cc2cnn(-c3ccccc3)c2-n2cccc2)C1` (stereo not drawn) was run?
Its value is -24.5%.

Which “hERG current change (%, negative = inhibition) at 10uM” value does the source give for `COc1ccc(NC(=O)c2ccc(Cn3cc(Cl)cn3)cc2)cc1` here?
Its value is 1.21%.

Which “hERG current change (%, negative = inhibition) at 10uM” value does the source give for `CCNc1ccc(C(=O)O)cc1N` here?
Its value is 9.77%.

Which “hERG current change (%, negative = inhibition) at 10uM” value does the source give for `CCOc1ccc(-c2cnc3n2CCCCC3)cc1` here?
The value was -63.3%.

For `CCCCN(C(=O)c1ccc2ccccc2c1)c1c(N)n(CCCC)c(=O)[nH]c1=O`, which “hERG current change (%, negative = inhibition) at 10uM” value is on record?
Its value is 8.11%.

Which “hERG current change (%, negative = inhibition) at 10uM” value does the source give for `O=C(NCc1ccccc1CN1CCCC1)c1cccc(S(=O)(=O)N2CCOCC2)c1` here?
Its value is -44.5%.

With `Cc1cccc(OC(C)C(=O)Nc2ccccc2C(=O)N2CCCCC2)c1` (stereo not drawn) as the compound, how does the “hERG current change (%, negative = inhibition) at 10uM” value read?
Its value is -0.472%.

For `CCCCCCn1c(SCCCC)nc2c1c(=O)[nH]c(=O)n2C`, which “hERG current change (%, negative = inhibition) at 10uM” value is on record?
Its value is 1.97%.

With `COc1cc(OC)cc(C(=O)Nc2ccc3c(c2)CCCN3C(=O)c2cccs2)c1` as the compound, how does the “hERG current change (%, negative = inhibition) at 10uM” value read?
The value was -2.41%.

Which “hERG current change (%, negative = inhibition) at 10uM” value does the source give for `O=C(CCN1CCN(c2ccccc2)CC1)Nc1cccc(Br)c1` here?
Its value is -61.4%.

For `Cc1nn(C)cc1C(C)Nc1nc2nonc2nc1N1CCCCC1` (stereo not drawn), which “hERG current change (%, negative = inhibition) at 10uM” value is on record?
Its value is 0.196%.

Which “hERG current change (%, negative = inhibition) at 10uM” value does the source give for `CCOC(=O)Cc1csc(NC(=O)c2ccc(S(=O)(=O)N(CCOC)CCOC)cc2)n1` here?
The value was -1.25%.

How did the “hERG current change (%, negative = inhibition) at 10uM” value turn out when `CCc1ccc2[nH]c(=O)c(CN(CCN3CCOCC3)C(=O)Nc3ccccc3F)cc2c1` was run?
Its value is -23.1%.

Which “hERG current change (%, negative = inhibition) at 10uM” value does the source give for `Cc1cccc(OCC(=O)N(Cc2ccccc2)c2c(N)n(Cc3ccccc3)c(=O)[nH]c2=O)c1` here?
The value was -11.2%.

Which “hERG current change (%, negative = inhibition) at 10uM” value does the source give for `COc1cc(NC(=O)NS(=O)(=O)c2ccc(C)cc2)cc(OC)c1` here?
Its value is -1.04%.

How did the “hERG current change (%, negative = inhibition) at 10uM” value turn out when `Oc1ccc2ccccc2c1CN1CCOCC1` was run?
The value was -6.06%.

For `COc1cc(CN2CCN(Cc3ccc4cc(F)ccc4n3)CC2CCO)cc(OC)c1` (stereo not drawn), which “hERG current change (%, negative = inhibition) at 10uM” value is on record?
Its value is -64.4%.

With `CC1CC(C)CN(CCCCOc2ccc([N+](=O)[O-])cc2)C1.O=C(O)C(=O)O` (stereo not drawn) as the compound, how does the “hERG current change (%, negative = inhibition) at 10uM” value read?
Its value is -78.8%.

For `CC1=C(C(=O)OC(C)C)C(c2cncc(-c3ccc(F)cc3)c2)C(C#N)=C(N)O1` (stereo not drawn), which “hERG current change (%, negative = inhibition) at 10uM” value is on record?
Its value is -28.6%.

— article PMC4336329 (PLoS ONE, 2015)
